Test results from the supplement of paper PMC3414501.
Structures can show the parent of a compound that is named as a salt. Unmarked numbers belong to inactive results.

Key:
[1] = system: S. cerevisiae SK1 pCDA2-eGFP (USY613), sporulating; test: CDA2-GFP sporulation assay sensitivity score (z-score vs DMSO controls); higher = stronger inhibition of sporulation, active = hit call of the paper;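 note: active if sensitivity score above 5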
[2] = system: S. cerevisiae NKY1551 his4x/his4B, sporulating; test: HIS4 meiotic recombination assay sensitivity score (z-score vs DMSO controls); higher = stronger inhibition of sporulation/recombination, active = hit call of the paper;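 note: active if sensitivity score above 5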
[3] = system: S. cerevisiae AD1-9 (efflux-pump deficient), vegetative growth in YPD; test: growth sensitivity score (doubling time z-score vs DMSO controls); higher = slower growth, strongly negative scores also mark growth inhibition (complete suppression), active = hit call of the paper
Summary of the method: (§1)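 Rich medium in microtiter plates was seeded with Saccharomyces cerevisiae strains BY4741 and AD1-9 at an OD600 of 0.065, and compounds were added as a 1:100 dilution of DMSO stock. A Tecan GENios reader recorded optical density every 15 min for 24 hours, with eight solvent-only wells in each experiment. Average doubling time was the time to reach a set generation point divided by generation number. The growth sensitivity score was the compound mean minus the solvent-only mean, divided by the solvent-only standard deviation.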

[4] = system: S. cerevisiae BY4741 (wild-type), vegetative growth in YPD; test: as above
Summary of the method: as §1

Row | SMILES | CDA2-GFP sporulation assay sensitivity score [1] | HIS4 meiotic recombination assay sensitivity score [2] | growth sensitivity score [3] | growth sensitivity score [4]
1 | OC[C@H]1O[C@@H](n2cnc3c(N[C@H]4CCC[C@@H]4O)ncnc32)[C@@H](O)C1O (stereo not given in full) (stock concentration (mM, diluted 1:100): 10) | 2.98 | 1.26 | -0.69 | -0.79
2 | Cn1nnc2c(C(N)=O)ncn2c1=O [Temozolomide] (stock concentration (mM, diluted 1:100): 10) | -0.1 | -0.54 | -0.09 | 1.92
3 | CC[C@H]1OC(=O)[C@H](C)C(=O)[C@H](C)[C@@H](O[C@@H]2O[C@H](C)C[C@H](N(C)C)[C@H]2O)[C@](C)(OC)C[C@@H](C)C(=O)[C@H](C)[C@H]2N(CCCCn3cnc(-c4cccnc4)c3)C(=O)O[C@]12C [Telithromycin] (stock concentration (mM, diluted 1:100): 10) | 4.62 | 0.14 | 4.79 (active) | 0.09
4 | NC(=O)OCC(COC(N)=O)c1ccccc1 [Felbamate] (stock concentration (mM, diluted 1:100): 14) | -0.27 | -0.45 | -0.62 | -0.94
5 | O=C1c2cccc3c2[C@H](CCC3)CN1[C@@H]1CN2CCC1CC2 [Palonosetron hydrochloride] (stock concentration (mM, diluted 1:100): 10) | 8.71 | 5.73 (active) | 2.17 (active) | -1.82
